Data as given in article PMC9911399, “Two distinct binding modes provide the RNA-binding protein RbFox with extraordinary sequence specificity”.
Substitutions are numbered along the chain they refer to; changes in the protein carry UniProt numbers. Whole data set: some 16,000 sequences, median “ka relative to ugcaugu” near 0.0091, cut for the highest 2% near 0.032. This excerpt belongs to a sample that is enriched for the highest values.

T1: RBFOX1 RRM (Homo sapiens, UniProt Q9NWB1 109-208)
T1 sequence: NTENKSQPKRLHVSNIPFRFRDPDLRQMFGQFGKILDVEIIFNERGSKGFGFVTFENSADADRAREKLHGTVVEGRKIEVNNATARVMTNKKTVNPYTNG

B1: CGUCGAU (DNA:RNA)
RNA: GGGAGACCGGAAUUCAGAUUGUCCCGUCGAUUUAAAUCCCGUCGUAGCCACCA
DNA 1: CAATCTGAATTCCGGTCTCCC
DNA 2: TGGTGGCTACGACGGGATT
B2: AGGUGGG (DNA:RNA)
RNA: B1 RNA with C25A, U27G, C28U, A30G, U31G
DNA 1: CAATCTGAATTCCGGTCTCCC
DNA 2: TGGTGGCTACGACGGGATT
B3: CCUAAUC (DNA:RNA)
RNA: B1 RNA with G26C, C28A, G29A, A30U, U31C
DNA 1: CAATCTGAATTCCGGTCTCCC
DNA 2: TGGTGGCTACGACGGGATT
B4: CCCUUAA (DNA:RNA)
RNA: B1 RNA with G26C, U27C, C28U, G29U, U31A
DNA 1: CAATCTGAATTCCGGTCTCCC
DNA 2: TGGTGGCTACGACGGGATT
B5: AACGCGA (DNA:RNA)
RNA: GGGAGACCGGAAUUCAGAUUGUCCAACGCGAUUAAAUCCCGUCGUAGCCACCA
DNA 1: CAATCTGAATTCCGGTCTCCC
DNA 2: TGGTGGCTACGACGGGATT
B6: UCAGGUU (DNA:RNA)
RNA: B1 RNA with C25U, G26C, U27A, C28G, A30U
DNA 1: CAATCTGAATTCCGGTCTCCC
DNA 2: TGGTGGCTACGACGGGATT
B7: ACUCGCA (DNA:RNA)
RNA: B1 RNA with C25A, G26C, A30C, U31A
DNA 1: CAATCTGAATTCCGGTCTCCC
DNA 2: TGGTGGCTACGACGGGATT
B8: AACAGAA (DNA:RNA)
RNA: B5 RNA with G28A, C29G, G30A
DNA 1: CAATCTGAATTCCGGTCTCCC
DNA 2: TGGTGGCTACGACGGGATT
B9: AAACGGU (DNA:RNA)
RNA: B5 RNA with C27A, G28C, C29G, A31U
DNA 1: CAATCTGAATTCCGGTCTCCC
DNA 2: TGGTGGCTACGACGGGATT
B10: AGGCUUG (DNA:RNA)
RNA: B1 RNA with C25A, U27G, G29U, A30U, U31G
DNA 1: CAATCTGAATTCCGGTCTCCC
DNA 2: TGGTGGCTACGACGGGATT
B11: GUAUUGC (DNA:RNA)
RNA: B5 RNA with A25G, A26U, C27A, G28U, C29U, A31C
DNA 1: CAATCTGAATTCCGGTCTCCC
DNA 2: TGGTGGCTACGACGGGATT
B12: UGAAUGA (DNA:RNA)
RNA: B5 RNA with A25U, A26G, C27A, G28A, C29U
DNA 1: CAATCTGAATTCCGGTCTCCC
DNA 2: TGGTGGCTACGACGGGATT
B13: GGAAUGC (DNA:RNA)
RNA: B5 RNA with A25G, A26G, C27A, G28A, C29U, A31C
DNA 1: CAATCTGAATTCCGGTCTCCC
DNA 2: TGGTGGCTACGACGGGATT
B14: GGAUUGC (DNA:RNA)
RNA: B5 RNA with A25G, A26G, C27A, G28U, C29U, A31C
DNA 1: CAATCTGAATTCCGGTCTCCC
DNA 2: TGGTGGCTACGACGGGATT
B15: AGGAGGC (DNA:RNA)
RNA: B5 RNA with A26G, C27G, G28A, C29G, A31C
DNA 1: CAATCTGAATTCCGGTCTCCC
DNA 2: TGGTGGCTACGACGGGATT
B16: UGAUGAA (DNA:RNA)
RNA: B1 RNA with C25U, U27A, C28U, U31A
DNA 1: CAATCTGAATTCCGGTCTCCC
DNA 2: TGGTGGCTACGACGGGATT
B17: GUAAUGC (DNA:RNA)
RNA: B5 RNA with A25G, A26U, C27A, G28A, C29U, A31C
DNA 1: CAATCTGAATTCCGGTCTCCC
DNA 2: TGGTGGCTACGACGGGATT
B18: GAAAUGC (DNA:RNA)
RNA: B5 RNA with A25G, C27A, G28A, C29U, A31C
DNA 1: CAATCTGAATTCCGGTCTCCC
DNA 2: TGGTGGCTACGACGGGATT
B19: CCGUUGC (DNA:RNA)
RNA: B5 RNA with A25C, A26C, C27G, G28U, C29U, A31C
DNA 1: CAATCTGAATTCCGGTCTCCC
DNA 2: TGGTGGCTACGACGGGATT
B20: CUGAUGA (DNA:RNA)
RNA: B5 RNA with A25C, A26U, C27G, G28A, C29U
DNA 1: CAATCTGAATTCCGGTCTCCC
DNA 2: TGGTGGCTACGACGGGATT
B21: ACCAGGC (DNA:RNA)
RNA: B5 RNA with A26C, G28A, C29G, A31C
DNA 1: CAATCTGAATTCCGGTCTCCC
DNA 2: TGGTGGCTACGACGGGATT
B22: CCAAGUA (DNA:RNA)
RNA: B1 RNA with G26C, U27A, C28A, A30U, U31A
DNA 1: CAATCTGAATTCCGGTCTCCC
DNA 2: TGGTGGCTACGACGGGATT
B23: UGACUAA (DNA:RNA)
RNA: B1 RNA with C25U, U27A, G29U, U31A
DNA 1: CAATCTGAATTCCGGTCTCCC
DNA 2: TGGTGGCTACGACGGGATT
B24: AGAUAAC (DNA:RNA)
RNA: B1 RNA with C25A, U27A, C28U, G29A, U31C
DNA 1: CAATCTGAATTCCGGTCTCCC
DNA 2: TGGTGGCTACGACGGGATT
B25: CCAGGCC (DNA:RNA)
RNA: B1 RNA with G26C, U27A, C28G, A30C, U31C
DNA 1: CAATCTGAATTCCGGTCTCCC
DNA 2: TGGTGGCTACGACGGGATT
B26: CUGUCUG (DNA:RNA)
RNA: B5 RNA with A25C, A26U, C27G, G28U, G30U, A31G
DNA 1: CAATCTGAATTCCGGTCTCCC
DNA 2: TGGTGGCTACGACGGGATT
B27: GGAUACC (DNA:RNA)
RNA: B1 RNA with C25G, U27A, C28U, G29A, A30C, U31C
DNA 1: CAATCTGAATTCCGGTCTCCC
DNA 2: TGGTGGCTACGACGGGATT
B28: GGGAUGC (DNA:RNA)
RNA: B5 RNA with A25G, A26G, C27G, G28A, C29U, A31C
DNA 1: CAATCTGAATTCCGGTCTCCC
DNA 2: TGGTGGCTACGACGGGATT
B29: CCCCGGC (DNA:RNA)
RNA: B1 RNA with G26C, U27C, A30G, U31C
DNA 1: CAATCTGAATTCCGGTCTCCC
DNA 2: TGGTGGCTACGACGGGATT
B30: UGAAUGC (DNA:RNA)
RNA: B5 RNA with A25U, A26G, C27A, G28A, C29U, A31C
DNA 1: CAATCTGAATTCCGGTCTCCC
DNA 2: TGGTGGCTACGACGGGATT
B31: UAAAUGC (DNA:RNA)
RNA: B5 RNA with A25U, C27A, G28A, C29U, A31C
DNA 1: CAATCTGAATTCCGGTCTCCC
DNA 2: TGGTGGCTACGACGGGATT
B32: GGAUGCU (DNA:RNA)
RNA: B1 RNA with C25G, U27A, C28U, A30C
DNA 1: CAATCTGAATTCCGGTCTCCC
DNA 2: TGGTGGCTACGACGGGATT
B33: CACCGGC (DNA:RNA)
RNA: B5 RNA with A25C, G28C, C29G, A31C
DNA 1: CAATCTGAATTCCGGTCTCCC
DNA 2: TGGTGGCTACGACGGGATT
B34: UGAAUUG (DNA:RNA)
RNA: B1 RNA with C25U, U27A, C28A, G29U, A30U, U31G
DNA 1: CAATCTGAATTCCGGTCTCCC
DNA 2: TGGTGGCTACGACGGGATT
B35: GUCUUGC (DNA:RNA)
RNA: B5 RNA with A25G, A26U, G28U, C29U, A31C
DNA 1: CAATCTGAATTCCGGTCTCCC
DNA 2: TGGTGGCTACGACGGGATT
B36: CGGAUGC (DNA:RNA)
RNA: B1 RNA with U27G, C28A, G29U, A30G, U31C
DNA 1: CAATCTGAATTCCGGTCTCCC
DNA 2: TGGTGGCTACGACGGGATT
B37: GGCUUGC (DNA:RNA)
RNA: B5 RNA with A25G, A26G, G28U, C29U, A31C
DNA 1: CAATCTGAATTCCGGTCTCCC
DNA 2: TGGTGGCTACGACGGGATT
B38: CGGCUUG (DNA:RNA)
RNA: B1 RNA with U27G, G29U, A30U, U31G
DNA 1: CAATCTGAATTCCGGTCTCCC
DNA 2: TGGTGGCTACGACGGGATT
B39: GUCCGGC (DNA:RNA)
RNA: B5 RNA with A25G, A26U, G28C, C29G, A31C
DNA 1: CAATCTGAATTCCGGTCTCCC
DNA 2: TGGTGGCTACGACGGGATT

Biological target: T1, RBFOX1 RRM
Test: EMSA; HiTS-Eq, 1 nM pool, 10 min; buffer printed only for the single-RNA assays: 10 mM Tris pH 7.5, 150 mM NaCl, 3.4 mM EDTA, 0.001% NP-40, 30 C
Settings: tags: His6 N-terminal (pET28a); label: 5' 32P
In short: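 A pool of RNA with 7 randomized nucleotides, 5′-radiolabelled and with DNA-annealed flanks, was equilibrated at 1 nM for 10 min in 50 µL with purified RbFox RRM, wild type or mutant, across increasing protein concentrations. Free RNA was separated by 8% native PAGE, excised, reverse-transcribed, barcoded by PCR and sequenced. Relative association constants were obtained from read-count changes of each RNA species versus the control reaction and normalised to the cognate motif.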

Binder	binding signal
B1	0.00831 KA relative to UGCAUGU
B2	0.0126 KA relative to UGCAUGU
B3	0.00151 KA relative to UGCAUGU
B4	0.00271 KA relative to UGCAUGU
B5	0.00453 KA relative to UGCAUGU
B6	0.0129 KA relative to UGCAUGU
B7	0.0123 KA relative to UGCAUGU
B8	0.00258 KA relative to UGCAUGU
B9	0.0059 KA relative to UGCAUGU
B10	0.0346 KA relative to UGCAUGU
B11	0.0151 KA relative to UGCAUGU
B12	0.0319 KA relative to UGCAUGU
B13	0.0946 KA relative to UGCAUGU
B14	0.0376 KA relative to UGCAUGU
B15	0.0129 KA relative to UGCAUGU
B16	0.0191 KA relative to UGCAUGU
B17	0.0131 KA relative to UGCAUGU
B18	0.0136 KA relative to UGCAUGU
B19	0.0124 KA relative to UGCAUGU
B20	0.0162 KA relative to UGCAUGU

Binder	binding signal
B21	0.00626 KA relative to UGCAUGU
B22	0.00123 KA relative to UGCAUGU
B23	0.00904 KA relative to UGCAUGU
B24	0.00125 KA relative to UGCAUGU
B25	0.0113 KA relative to UGCAUGU
B26	0.0306 KA relative to UGCAUGU
B27	0.00541 KA relative to UGCAUGU
B28	0.0515 KA relative to UGCAUGU
B29	0.00228 KA relative to UGCAUGU
B30	0.0399 KA relative to UGCAUGU
B31	0.00992 KA relative to UGCAUGU
B32	0.0261 KA relative to UGCAUGU
B33	0.00645 KA relative to UGCAUGU
B34	0.0261 KA relative to UGCAUGU
B35	0.0291 KA relative to UGCAUGU
B36	0.0275 KA relative to UGCAUGU
B37	0.0328 KA relative to UGCAUGU
B38	0.0325 KA relative to UGCAUGU
B39	0.00575 KA relative to UGCAUGU
